The source of these data is PubChem BioAssay.

The nature of assay [1]: inhibitors of TNFa-induced NFkB p65 translocation, primary screen, imaging, HUVEC, MLSMR starter and 10KST1 sets (AID 438;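 active = inhibition above 20% together with a positive visual image hit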;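 also: compound added about 3h40 before a 20 min TNFalpha stimulation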;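 as to inhibition: signal is the nuclear over cytoplasmic p65 intensity ratio per well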). Particulars: HUVEC TNFa-induced p65 nuclear translocation; cell count: measured here: nuclei count (cytotoxicity indicator), at 2.08 µM; inhibition: at 2 µM, stronger effect = higher value, 0% TNFa-plus-vehicle, 100% no-TNFa wells.
The nature of assay [2]: inhibitors of mutant huntingtin aggregation, primary screen, imaging, exon1htt(103Q)mCFP cells, high-content imaging (AID 483;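 active = visual image review flags a hit and inhibition of aggregation exceeds 20%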;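 also: compound exposure lasted 3 days before fixation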;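 as to nuclei count: percent of the per-plate median nuclei count of sample wells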). Conditions: exon1htt(103Q)mCFP cell line, aggregate imaging, at 2 µM; inhibition of aggregation: stronger effect = higher value; nuclei count: measured here: cell count, toxicity.
Assay [3] can be described thus: inhibitors of E-selectin induction by TNFa, primary screen, imaging, HUVEC, immunofluorescence, MLSMR starter and 10KST1 sets (AID 487;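 active = visually confirmed hit in the image check and inhibition above 20%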;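 as to inhibition: signal is fraction of cell area covered by stained E-selectin grains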;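 as to nuclei count: 100% = median nuclei count of all wells on the same plate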). Conditions: HUVEC TNFalpha-induced E-selectin immunofluorescence imaging, at 2 µM; inhibition: stronger effect = higher value; nuclei count: measured here: cell number, toxicity.
Assay [4] in a line: DUSP6 inhibitors restoring Erk phosphorylation by chemical complementation, primary imaging in DUSP6-transfected HeLa (AID 609;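 active = compounds giving at least 50% inhibition in the cell-based MKP-3 phosphatase rescue imaging test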;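 as to inhibition: phospho-Erk level distribution per well compared with pooled transfected vehicle control wells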). Conditions: HeLa MKP-3 transfected, phospho-Erk imaging KS statistic, at 10 µM, cells stimulated with TPA for 15 min.
The target in assay [5] is Dual specificity protein phosphatase 6 (Homo sapiens) (UniProt Q16828). The assay is described as above. Particulars: HeLa MKP-3 transfected, phospho-Erk imaging KS statistic; at 10 µM; stronger effect = higher value; cells stimulated with TPA for 15 min.
Chain of Dual specificity protein phosphatase 6 (Homo sapiens) (Q16828 whole entry, looked up): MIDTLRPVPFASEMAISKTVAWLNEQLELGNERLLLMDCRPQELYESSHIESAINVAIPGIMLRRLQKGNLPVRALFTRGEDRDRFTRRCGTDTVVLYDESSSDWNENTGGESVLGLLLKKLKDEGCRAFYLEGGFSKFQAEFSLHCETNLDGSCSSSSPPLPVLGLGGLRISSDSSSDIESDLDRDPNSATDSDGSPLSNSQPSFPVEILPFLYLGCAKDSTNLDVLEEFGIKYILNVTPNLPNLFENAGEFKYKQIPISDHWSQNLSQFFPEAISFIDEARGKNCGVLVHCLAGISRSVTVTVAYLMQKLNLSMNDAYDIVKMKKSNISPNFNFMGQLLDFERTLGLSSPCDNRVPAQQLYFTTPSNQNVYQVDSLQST
For assay [6], the target named is Voltage-gated potassium channel subunit beta-2 (Rattus norvegicus) (UniProt P62483). Nature of the assay: KvBeta enzyme negative modulators, primary screen, biochemical, NADPH fluorescence (AID 622;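 active = fluorescence slope higher than the sample average by over 3 SD, cut at about -0.22 in these data, passing the limit was not always enough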;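 also: slope of raw intensity against log time taken from 70 to 1610 s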). Conditions: recombinant KvBeta, 4-cyanobenzaldehyde reduction, at 10 µM, stronger effect = higher value.
Chain of Voltage-gated potassium channel subunit beta-2 (Rattus norvegicus) (P62483 whole entry, looked up): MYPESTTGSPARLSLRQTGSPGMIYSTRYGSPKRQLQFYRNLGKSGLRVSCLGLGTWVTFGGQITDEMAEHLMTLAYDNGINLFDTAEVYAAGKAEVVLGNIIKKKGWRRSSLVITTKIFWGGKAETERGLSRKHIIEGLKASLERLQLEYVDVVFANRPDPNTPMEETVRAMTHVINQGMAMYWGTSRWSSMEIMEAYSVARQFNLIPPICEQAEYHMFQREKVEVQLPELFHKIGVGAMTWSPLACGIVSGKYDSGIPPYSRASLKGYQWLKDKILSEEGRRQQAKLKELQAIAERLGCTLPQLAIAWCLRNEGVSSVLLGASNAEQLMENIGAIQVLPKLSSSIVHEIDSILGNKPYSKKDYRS
For assay [7] the target is unchanged. Nature of the assay: KvBeta positive modulators, primary screen, biochemical, NADPH fluorescence (AID 623;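 active = NADPH fluorescence slope more negative than the mean of all samples by about 3 SD, 99.7% confidence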;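 also: fluorescence intensity change per second fitted from 20 to 320 s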). Particulars: Recombinant KvBeta, NADPH fluorescence decrease slope, 10 min; at 10 µM; stronger effect = lower value.
Assay [8] deals with Muscarinic acetylcholine receptor M4 (Homo sapiens) (UniProt P08173). Nature of the assay: compounds altering M4/GIRK thallium flux, either direction, primary screen, M4 allosteric agonist project, cell-based, HEK293 M4/GIRK, BTC-AM (AID 625;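 active = fluorescence slope after compound addition differing from the mean of all tested samples at 99.7% confidence, mostly higher but some lower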;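 also: thallium influx through GIRK channels coupled to M4 in HEK293 cells with BTC-AM dye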). Conditions: at 10 µM, actives lie on both sides.
Chain of Muscarinic acetylcholine receptor M4 (Homo sapiens) (P08173 whole entry, looked up): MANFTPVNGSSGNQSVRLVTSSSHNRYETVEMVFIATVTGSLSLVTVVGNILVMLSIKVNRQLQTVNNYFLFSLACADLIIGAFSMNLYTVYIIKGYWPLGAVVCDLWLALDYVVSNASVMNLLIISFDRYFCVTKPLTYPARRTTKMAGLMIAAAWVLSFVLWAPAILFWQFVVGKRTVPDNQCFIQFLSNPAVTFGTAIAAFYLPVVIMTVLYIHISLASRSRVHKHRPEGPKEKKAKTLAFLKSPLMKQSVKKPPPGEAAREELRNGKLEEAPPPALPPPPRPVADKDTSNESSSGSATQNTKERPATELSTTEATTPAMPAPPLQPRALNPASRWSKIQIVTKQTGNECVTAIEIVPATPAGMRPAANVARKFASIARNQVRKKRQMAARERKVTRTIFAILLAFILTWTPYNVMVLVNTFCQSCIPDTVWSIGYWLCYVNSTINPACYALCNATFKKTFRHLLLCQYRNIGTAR
A short description of assay [9]: inhibitors of larval lipid processing in zebrafish, primary screen, whole organism, PED6 fluorescence, gall bladder and intestine (AID 686;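 active = a full or partial loss of lipid-probe fluorescence in the fish gall bladder, intestine or both, judged by eye; inactive = no fluorescence loss, or compound toxic to the fish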;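 also: larvae 5 to 7 days old with five fish per well; signal comes from phospholipase A2 cleavage of quenched PED6 carried via bile; overnight exposure to compound and PED6 before scoring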). Conditions: Zebrafish larvae PED6 lipid processing, fluorescence scoring; screened at 20 µM (by protocol).
Assay [10] can be described thus: inhibitors of Chlamydomonas gravitaxis, primary screen, whole organism, Chlamydomonas reinhardtii, WT vs cilia-less mutant, absorbance, 96-well (AID 463189).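 Also: 0% = wild type cc124 cells in DMSO and 100% = ciliumless bld1 mutant cells.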 Conditions: OD600 absorbance, 2 days, at 10 µM, stronger effect = higher value.
A short description of assay [11]: inhibitors of Sendai virus-induced IRF3 signaling, primary screen, TLR/RLR signaling modifier project, cell-based, Sendai virus stimulus, luciferase, 10K MLSCN set (AID 602276;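 active = inhibition at or above 50% at 10 µM; inactive = inhibition below 50%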;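 also: firefly luciferase from ISG56 promoter only with Renilla not read in this screen; 0% = Sendai virus plus DMSO and 100% = medium plus DMSO without virus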). Conditions: HEK293 RL24 IRF3 luciferase reporter, at 10 µM, stronger effect = higher value.
Assay [12] can be described thus: inhibitors of poly I:C-induced TLR3 signaling, primary screen, cell-based, poly I:C stimulus, luciferase, 10K MLSCN set (AID 602277;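 active = inhibition of the reporter signal at or above 50%; inactive = inhibition below 50%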). Conditions: HEK293-TLR3 RL24 IRF3 luciferase reporter, at 10 µM, stronger effect = higher value.
The mark [13] stands for this setting: measured here: cell density z-score.
Setting [14] is: measured here: nuclear c-Myc green intensity z-score.
Where [15] appears, read: measured here: nuclear pErk red intensity z-score, stronger effect = higher value.

One may read the inhibition as the drop in the measured response relative to a control, in per cent.

Structures are written as SMILES. Active and inactive are the calls of the source.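 The calls were made as follows, unless noted: active = inhibition at or above 50% relative to wild type and mutant plate controls; inactive = inhibition below 50%.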

For the compound `O=C(NC1CCS(=O)(=O)C1)c1c(NC(=O)C2COc3ccccc3O2)sc2c1CCCC2` (configuration not stated), in [1], the cell count is 657. Further, the inhibition in [1] is -7% (inactive); in assay [3], -35.3% (inactive); in assay [5], 5.42% (inactive); in assay [10], 30.5% (inactive); in assay [11], 17.1% (inactive); in assay [12] it was 14.6% (inactive). Also, the inhibition of aggregation in [2] is 3% (inactive). Moreover, the nuclei count in [2] was 97.6%; in assay [3], 143%. Further, the z-score in assay [4] (setting [13]) was 0.65; in assay [4] (setting [14]), -1.93; in [4] (setting [15]) it was 0.35. Besides, the fluorescence slope in assay [6] was -0.42 (inactive); in assay [8], 0.00528 (inactive). Moreover, in assay [7], the NADPH fluorescence slope was -4.5e-05 (inactive). Moreover, the call in assay [9] was inactive.
On to `Cn1c(=O)[nH]c(=O)c2c1nc(N(CCO)Cc1ccccc1)n2Cc1ccccc1Cl`, for which the cell count in assay [1] came out at 650. Besides, the inhibition in assay [1] is 4.6% (inactive); in assay [3] it was -37.5% (inactive); in assay [5] it was 1.63% (inactive); in [10], 31.2% (inactive); in assay [11], 16.5% (inactive); in assay [12], 28.7% (inactive). In addition, in assay [2], the inhibition of aggregation was -19.3% (inactive). Besides, the nuclei count in [2] is 139%; in assay [3], 109%. Also, the z-score is 1.19 in [4] (setting [13]), -1.16 in assay [4] (setting [14]) and -0.515 in assay [4] (setting [15]). Further, the values for the fluorescence slope in [6] and in assay [8] were -0.438 (inactive) and 0.00652 (inactive), respectively. In [7], the NADPH fluorescence slope is -6.1e-05 (inactive). Further, in [9], the compound was classed as inactive.
Consider `COC(=O)C(NC(C)=O)(Nc1ccccn1)C(F)(F)F` (configuration not stated), for which the cell count in assay [1] was 499. The inhibition in assay [1] was -0.5% (inactive); in [3], -61.1% (inactive); in assay [5], 41.5% (inactive); in [10], -7.72% (inactive); in [11], 12.5% (inactive); in [12] it was 20.1% (inactive). For the same compound, in assay [2], the inhibition of aggregation is 12.2% (inactive). The nuclei count in [2] turned out to be 111%; in assay [3], 121%. Further, the z-score in [4] (setting [13]) is 2.44; in assay [4] (setting [14]), -0.933; in assay [4] (setting [15]), -0.0238. Also, the fluorescence slope in assay [6] is -0.44 (inactive); in assay [8], 0.00527 (inactive). The NADPH fluorescence slope in [7] was -0.000125 (inactive). The result in assay [9] was inactive.
As for `Cc1nnc2n(-c3ccccc3)c(=O)c3c4c(sc3n12)CCCC4`, the cell count in assay [1] stood at 661. Further, the inhibition is -4.7% (inactive) in [1]; -54% (inactive) in assay [3]; -3.95% (inactive) in [5]; 24.9% (inactive) in [10]; -14.4% (inactive) in assay [11]; -35.5% (inactive) in assay [12]. Also, the inhibition of aggregation in assay [2] is 8% (inactive). Moreover, the results for the nuclei count in [2] and in [3] were 95.5% and 122%, respectively. The values for the z-score in [4] (setting [13]), in assay [4] (setting [14]) and in [4] (setting [15]) were -1.12, -0.18 and 0.377, respectively. The fluorescence slope was -0.468 (inactive) in assay [6] and 0.00446 (inactive) in assay [8]. Moreover, the NADPH fluorescence slope in assay [7] was -0.000128 (inactive). In [9], the call was inactive.
On to `Cc1c(O)c(CN2CCCCC2)cc2c3c(c(=O)oc12)CCC3`, for which the cell count in assay [1] was determined as 706. Further, the inhibition was -5.5% (inactive) in assay [1]; -1.4% (inactive) in assay [3]; -10.6% (inactive) in assay [5]; 1.32% (inactive) in [10]; 12.6% (inactive) in assay [11]; 14.9% (inactive) in [12]. In addition, the inhibition of aggregation in assay [2] was 2.7% (inactive). The nuclei count in assay [2] was found to be 106%; in assay [3], 130%. In addition, the z-score in assay [4] (setting [13]) is 0.172; in [4] (setting [14]), -1.04; in assay [4] (setting [15]), -0.433. Further, the fluorescence slope was -0.00734 (inactive) in assay [6] and 0.00439 (inactive) in assay [8]. Also, the NADPH fluorescence slope in [7] is -1.2e-06 (inactive). Besides, the compound was called inactive in [9].
For `N#C/C(C(=O)N1CCOCC1)=C1/SC(Cc2ccccc2)C(=O)N1c1ccccc1` (configuration not stated), the cell count in assay [1] was determined as 520. The inhibition in [1] was -7.6% (inactive); in [3], 3.5% (inactive); in assay [5], -2.09% (inactive); in assay [10], -6.43% (inactive); in assay [11], 15.2% (inactive); in [12], 24.9% (inactive). Besides, the inhibition of aggregation in assay [2] was 18.9% (inactive). The nuclei count in assay [2] is 105%; in assay [3] it was 112%. Further, the values for the z-score in assay [4] (setting [13]), in assay [4] (setting [14]) and in assay [4] (setting [15]) were -1.65, 1.02 and 0.783, respectively. Further, the fluorescence slope in assay [6] was -0.431 (inactive); in [8], 0.00475 (inactive). For the same compound, the NADPH fluorescence slope in assay [7] is -3.8e-05 (inactive). Further, the result in assay [9] was inactive.
